# Data as given in PubChem BioAssay (Tox21).
# “And” between values parts separate entries of the source, which are not always exact repeats. Equal values may be shown once. A number with no mark means an inactive call. Records with an inconclusive call do not appear. The source made the active and inactive calls. The call rests on the fitted dose curve; in most records, active means well fitted curve in the direction sought with a large enough effect in the repeat runs; inconclusive means weak or mixed curves; inactive means no such curve, though single readings can be large; an effect the other way counts as inactive or inconclusive.
# Experiment: qHTS assay to identify small molecule HDAC inhibitors (AID 1259364); further: top concentration of the series differs between compounds; nearly all actives have a fitted effect of over 45% in size
# Settings: HCT-116 HDAC-Glo I/II luminescence, 2 h; series mostly up to 92.4 µM; activity change, negative = inhibition: at the top concentration
# Summary of the method: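 Wild-type HCT-116 cells were plated overnight, exposed to compounds for 2 h at 37 °C, then given HDAC-Glo class I/II luminogenic reagent for 30 min at room temperature before luminescence was read.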
# On the % scale 0 is the no-effect control and ±100 the full control effect.
Compound,"activity change, negative = inhibition",Potency
COc1cccc(O)c1,-1.5%,
CCCCNc1c(C(=O)OCC)c(C)nc2c1cnn2CC,0.136% [at 42.5 µM],
O=S(=O)(O)CCCN1CCOCC1,0.913%,
CCCCCCCCCCCCCc1ccccc1,5.62% [at 42.5 µM],
CC1=CCC(=O)O1,-0.492%,
CCC(=O)CC(C)CC (stereo not drawn),2.62% [at 0.349 µM],
Cc1ccc2ccc3cccc4ccc1c2c34,2.35%,
O=S(O)O,2.9% [at 19 µM],
O=C=NCc1cccc(CN=C=O)c1,3.12% [at 19 µM],
CCN(CC)CCSC(=O)C(c1ccccc1)c1ccccc1,-2.72% [at 42.5 µM],
CC(=O)c1ccccc1N,-3.69%,
C=CC(=C)CC/C=C(\C)CCC=C(C)C,8.2% [at 19 µM],
c1ccc(Nc2cccc3ccccc23)cc1,,inactive
OCCC(O)CO (stereo not drawn),-0.709%,
Cc1cc(C)c(C=O)c(C)c1,2.96%,
CNC(=S)NN,3.05%,
CCCCCCCC(C)=O,16.2%,
C/C=C/C(=O)Oc1c(CCCCCC(C)C)cc([N+](=O)[O-])cc1[N+](=O)[O-],-0.425%,

Compound,"activity change, negative = inhibition",Potency
CCc1cccc(CC)c1N(COC)C(=O)CS(=O)(=O)O,-2.76%,
C/C=C/C(=O)C1=C(C)CCCC1(C)C,-6.14%,
CCN(CC)c1cccc(C)c1,-2.73%,
CC(C)=C1CC[C@@H](C)CC1=O,0.123%,
CN(Cc1cc(Br)cc(Br)c1N)C1CCCCC1,-2.53% [at 42.5 µM],
C(=C/c1ccccc1)/c1ccccc1,-9.35%,
CCCCCCCC/C=C\CCCCCCCC(=O)N(C)CC(=O)O,-0.182%,
CC=O,12.5%,
CCCCCCCCCCCCCC[n+]1ccccc1,12.6%,
Cc1cc(=O)[nH]c(=O)[nH]1,-4.79%,
CCCCCCCC/C=C\CCCCCCCC(=O)OCCOC(=O)CCCCCCC/C=C\CCCCCCCC,-4.17%,
CSc1ccc2c(c1)N(CCC1CCCCN1C)c1ccccc1S2 (stereo not drawn),,inactive
Cn1cnc2ncnc(N)c21,2.78% [at 42.5 µM],
COc1ccc(C#N)cc1,-0.255%,
CCc1cccc(C)c1,0.734%,
CC(C)=CC1CC(C)CCO1 (stereo not drawn),0.896%,
CCCCCCCCCCCCCOP(=O)(O)O,4.11%,
O=C1OC(=O)c2ccc3c4c(ccc1c24)C(=O)OC3=O,-3.86%,

# Experiment: qHTS assay to identify small molecule HDAC inhibitors - cell viability counter screen (AID 1259365); further: nearly all actives have a fitted effect of over 50% in size
# Settings: HCT-116 viability, CellTiter-Glo ATP luminescence, 2 h; series mostly up to 92.4 µM; activity change, negative = cytotoxicity: at the top concentration
# Summary of the method: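 To flag cytotoxic hits, 1,500 wild-type HCT-116 cells per well, plated the day before, receive test compounds for 2hr at 37 C before CellTiter-Glo reagent and a luminescence read.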
Compound,"activity change, negative = cytotoxicity",Potency
COc1cccc(O)c1,4.18%,
CCCCNc1c(C(=O)OCC)c(C)nc2c1cnn2CC,-11.2% [at 42.5 µM],
O=S(=O)(O)CCCN1CCOCC1,0.147%,
CCCCCCCCCCCCCc1ccccc1,-0.694% [at 42.5 µM],
CC1=CCC(=O)O1,0.656%,
CCC(=O)CC(C)CC (stereo not drawn),3.99% [at 0.349 µM],
Cc1ccc2ccc3cccc4ccc1c2c34,0.257%,
O=S(O)O,2.88% [at 19 µM],
O=C=NCc1cccc(CN=C=O)c1,0.277% [at 19 µM],
CCN(CC)CCSC(=O)C(c1ccccc1)c1ccccc1,0.551% [at 42.5 µM],
CC(=O)c1ccccc1N,-1.1%,
C=CC(=C)CC/C=C(\C)CCC=C(C)C,3.69% [at 19 µM],
c1ccc(Nc2cccc3ccccc23)cc1,,inactive
OCCC(O)CO (stereo not drawn),-1.64%,
Cc1cc(C)c(C=O)c(C)c1,3.09%,
CNC(=S)NN,-0.0515%,
CCCCCCCC(C)=O,-0.918%,
C/C=C/C(=O)Oc1c(CCCCCC(C)C)cc([N+](=O)[O-])cc1[N+](=O)[O-],9.45%,

Compound,"activity change, negative = cytotoxicity",Potency
CCc1cccc(CC)c1N(COC)C(=O)CS(=O)(=O)O,-0.549%,
C/C=C/C(=O)C1=C(C)CCCC1(C)C,3.21%,
CCN(CC)c1cccc(C)c1,3.48%,
CC(C)=C1CC[C@@H](C)CC1=O,-1.15%,
CN(Cc1cc(Br)cc(Br)c1N)C1CCCCC1,-11.2% [at 42.5 µM],
C(=C/c1ccccc1)/c1ccccc1,-2.21%,
CCCCCCCC/C=C\CCCCCCCC(=O)N(C)CC(=O)O,5.18%,
CC=O,5.01%,
CCCCCCCCCCCCCC[n+]1ccccc1,-9.27%,
Cc1cc(=O)[nH]c(=O)[nH]1,-0.508%,
CCCCCCCC/C=C\CCCCCCCC(=O)OCCOC(=O)CCCCCCC/C=C\CCCCCCCC,-0.377%,
CSc1ccc2c(c1)N(CCC1CCCCN1C)c1ccccc1S2 (stereo not drawn),-0.427% [at 42.5 µM],
Cn1cnc2ncnc(N)c21,5.94% [at 42.5 µM],
COc1ccc(C#N)cc1,-0.527%,
CCc1cccc(C)c1,-6.63%,
CC(C)=CC1CC(C)CCO1 (stereo not drawn),-2.68%,
CCCCCCCCCCCCCOP(=O)(O)O,1.31%,
O=C1OC(=O)c2ccc3c4c(ccc1c24)C(=O)OC3=O,4.39%,

# Experiment: qHTS assay to identify small molecule agonists of the sonic hedgehog signaling (Shh) pathway - cell viability counter screen (AID 1259366); further: nearly all actives have a fitted effect of over 50% in size; further: potency means the concentration at half of the fitted maximal effect
# Settings: NIH/3T3 Gli1-Luc viability, CellTiter-Fluor, 24 h; series mostly up to 92.4 µM; viability change, negative = cytotoxic: at the top concentration
# Summary of the method: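 Fluorescence from CellTiter-Fluor reports live cells in this counter screen. NIH/3T3-derived Gli1-Luc reporter cells receive test compounds for 24hr at 37C; reagent goes in at 23hr.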
Compound,"viability change, negative = cytotoxic",Potency
COc1cccc(O)c1,-7.08%,
CCCCNc1c(C(=O)OCC)c(C)nc2c1cnn2CC,-15.4% [at 42.5 µM],
O=S(=O)(O)CCCN1CCOCC1,-4.55%,
CCCCCCCCCCCCCc1ccccc1,-5.08% [at 42.5 µM],
CC1=CCC(=O)O1,2.01%,
CCC(=O)CC(C)CC (stereo not drawn),4% [at 0.349 µM],
Cc1ccc2ccc3cccc4ccc1c2c34,9.74%,
O=S(O)O,2.93% [at 19 µM],
O=C=NCc1cccc(CN=C=O)c1,4.73% [at 19 µM],
CCN(CC)CCSC(=O)C(c1ccccc1)c1ccccc1,2.83% [at 42.5 µM],
CC(=O)c1ccccc1N,0.681%,
C=CC(=C)CC/C=C(\C)CCC=C(C)C,-6.51% [at 19 µM],
c1ccc(Nc2cccc3ccccc23)cc1,-12.2%,
OCCC(O)CO (stereo not drawn),-2.79%,
Cc1cc(C)c(C=O)c(C)c1,-2.46%,
CNC(=S)NN,,30.6 µM (active)
CCCCCCCC(C)=O,0.266%,
C/C=C/C(=O)Oc1c(CCCCCC(C)C)cc([N+](=O)[O-])cc1[N+](=O)[O-],,61.1 µM (active)

Compound,"viability change, negative = cytotoxic",Potency
CCc1cccc(CC)c1N(COC)C(=O)CS(=O)(=O)O,-1.5%,
C/C=C/C(=O)C1=C(C)CCCC1(C)C,-5.92%,
CCN(CC)c1cccc(C)c1,0.655%,
CC(C)=C1CC[C@@H](C)CC1=O,0.0462%,
CN(Cc1cc(Br)cc(Br)c1N)C1CCCCC1,5.41% [at 42.5 µM],
C(=C/c1ccccc1)/c1ccccc1,-1.06%,
CCCCCCCC/C=C\CCCCCCCC(=O)N(C)CC(=O)O,3.54%,
CC=O,,28.6 µM (active)
CCCCCCCCCCCCCC[n+]1ccccc1,,61.1 µM (active)
Cc1cc(=O)[nH]c(=O)[nH]1,1.35%,
CCCCCCCC/C=C\CCCCCCCC(=O)OCCOC(=O)CCCCCCC/C=C\CCCCCCCC,3.87%,
CSc1ccc2c(c1)N(CCC1CCCCN1C)c1ccccc1S2 (stereo not drawn),,15.3 µM (active) and 29.8 µM (active)
Cn1cnc2ncnc(N)c21,0.874% [at 42.5 µM],
COc1ccc(C#N)cc1,-0.98%,
CCc1cccc(C)c1,2.89%,
CC(C)=CC1CC(C)CCO1 (stereo not drawn),0.736%,
CCCCCCCCCCCCCOP(=O)(O)O,3.55%,
O=C1OC(=O)c2ccc3c4c(ccc1c24)C(=O)OC3=O,-0.45%,
